Results: PubChem BioAssay AID1159506 (National Center for Advancing Translational Sciences (NCATS), 2015)
Over roughly 59,000 sequences, the read-out has its median near -0.00055; the lowest 2% begin near -2. Many of the other results were omitted from the sample, so the lowest values are more common in it than they were.

assay: Identification of proteins required for the processing of the EWS-FLI1 nascent transcript; settings: TC32 Ewing sarcoma NR0B1-luc vs CMV-luc (EWS-FLI1 target promoter against control promoter), 48 h; screened at 20 nM (by protocol);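 further: robust z of luciferase light less the median z of siRNAs with the same seed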
Outline: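 Three siRNAs per gene, each in a separate well at 20 nM, were transfected into TC32 cells bearing either reporter construct. Luminescence was measured two days on, and per-gene comparison relied on seed-corrected Z values.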

Row | Sequence | seed-corrected z-score
1 | UCAGGUGCAAAGCUACUGG against PARK2 | -2.4
2 | UUCAGGUGGACGAACAGCG against ADAMTS8 | -0.634
3 | GUGUGCAUCAGAUGCUCUG against NUTM2F | 1.15
4 | UUGUUAUGAAUGUACAUCG against TMEM181 | -5
5 | UAUUCGCACAGGCUGAUUC against BBS12 | 0.0215
6 | UUUAUUCUAAACACGUACU against RHBDD3 | -0.246
7 | UCAGGUUCAGCAGGAAGUG against ADAMTS10 | -0.537
8 | UAAGUAACCCAAGUAUUGC against C2orf69 | 0.361
9 | UGAUGAGAUAGAGCCGUGC against TRIM56 | -0.836
10 | AAACCAAACAAGGAUACCU against C20orf173 | 2.47
11 | UGAUAUAGCCUCCAUAUGC against INVS | -0.175
12 | UCUCUUUGUGGUGUACUUG against FGF13 | -12.9
13 | AAAAGUAUCAGCAGAAGUC against GPR156 | -0.243
14 | AAUGGUAAACUUGAUUUCA against TP53I11 | 0.091
15 | UGUAUUAUCGUGUCCGAGC against CTNNBL1 | -0.748
16 | UCUUCGUCCACUCUGAAUC against NMU | -2.29
17 | UCGUGUAAAACAACAUGCG against AGMO | -0.652
18 | UCACAUGCAUCAAUUUUCG against NDUFB5 | 0.331
19 | UGAGUUUCUUCUCCGUUCU against C11orf97 | -3.81
20 | ACUCUUAUCAGGCACAUCC against IMPAD1 | -0.93
21 | UUCAGUUCGUAAUCUCUCU against FLOT1 | 0.706
22 | UCAUAGGACCAGUCAAUGC against CPA2 | 0.13

Row | Sequence | seed-corrected z-score
23 | UACAGCAUCGUCUUCUACC against TMEM246 | 0.565
24 | UAAAGAUUACCUGAGACCG against FBXO36 | 0.489
25 | UAAGUAGACGUGCAGAUCA against MFSD6L | 0.136
26 | UAGCUGUCCGUGAAGAUCC against ADCYAP1 | 0.344
27 | UAGAUUUUAAACAUCCUUG against FAS | 0.417
28 | AUAUUUAUUGGGCAGUGGA against PYDC1 | -0.518
29 | UACAGGUAAACAGGUCGUG against SKINT1L | -3.34
30 | UGAAGUUACAUUCAGUUCU against ZFAND3 | 0.106
31 | GACGGCAUCAAUCAGGUCC against PYCR1 | 0.0435
32 | AAGCUUCUUAACUUCAUUC against RPL14P1 | -3.84
33 | UCUCGUUCAGUUAUCUGCC against HECW2 | 0.826
34 | UAGUAGCAUAGUUCAGUGG against OR51T1 | 0.179
35 | UGCGCGAUGAUGAGUACCG against ABCB9 | 0.705
36 | UAGAGGAUAAUGUUCUCGG against ABHD17C | -12.1
37 | UAGUUGUCGGUAUCUGUCC against CSPP1 | -2.38
38 | UAAUGCGAUACAACUCGAC against COX4I1 | 1.65
39 | UGCCUUUGGAGGAUCUGCG against HLA-F | -0.923
40 | UAUCUAAUUGAUGACAUGC against ETAA1 | 0.0808
41 | UAGCAGAUAGGUCUCAAUG against MYH11 | -0.244
42 | UUGAGGAUACAGCACAGCC against SERPINI1 | -0.491
43 | UAGGUAAUAAUUCACAAUG against CCL19 | -0.226
44 | UUAGCAUCUGCAGCAUUCU against RBMY2DP | -0.255

Row | Sequence | seed-corrected z-score
45 | UAUUGACCACAAUCGAGGC against PIGX | 1.23
46 | UUCUGAAACAAGCCCUUGC against CCDC103 | -2.08
47 | AAGAUAGUCAAGCAUGUGC against ELMO3 | 0.733
48 | AUAGAAAACACCAAGAUUA against TMEM63A | 0.279
49 | UAGACUAACAUUGACUUAG against LOC150519 | 0.00864
50 | AAGACUAUAAAUCAUGUAG against LMBRD1 | -0.385
51 | UCAGUGACAACAUCACGGC against PPP2R5D | 0.201
52 | ACUUUCACAACGAUUUUCU against RPL34P34 | -2.47
53 | UAAAGGUUGAGAAACUUGA against PRPF38A | -2.42
54 | UUUGCGAUCUUCGAAGCCC against REEP3 | -0.668
55 | AUAGGGAGCACUUGGGAGC against C20orf24 | -1.49
56 | UCCUGCUUUAUAACUAGCC against ZNF621 | -4.33
57 | UUCAUCAAAUUGGACAUCU against ATP6V1E1 | -0.95
58 | UAGAUCUUUCCUCUGGUGG against FAM132B | -0.705
59 | UAAGCACACACAAUGGUAC against DLK2 | 0.0903
60 | UCUGUAAACAGCUUGAUGA against GLP1R | -0.289
61 | AGCUUGUAAACACUUCUGC against RGN | -2.52
62 | UCCAGUUUUCGGAUCUUCC against MRPL40 | -2.5
63 | AACUGGAUAGGAGGACUGC against HSF5 | -0.327
64 | UGGAGUUCUUAUAAAAUGC against C15orf43 | -0.277
65 | UGAGAUAUGCGACAGAUGG against ACOX2 | -0.67
66 | AUAGACAACUUUGAGGUCC against AP1S1 | -0.000301

Row | Sequence | seed-corrected z-score
67 | UCUGGUGGGACUGGUGUUG against ZNF574 | -3.85
68 | AAACUGCUUCCGGACAUUG against ACAD8 | -1.71
69 | UAUAUGAUUAACAAAACGG against XKR3 | 0.439
70 | UAUGCGCAGAUGUUACUCG against PAICS | 0.0926
71 | UUUCUUAACUGAGUUCCUC against BMF | -0.0574
72 | UUCAAAGUAUCGUUCUUUC against PANX3 | 1.35
73 | UGUCAUAUGGGCUUGCUCC against CEP250 | -0.255
74 | UUCCUUCUCAGGAUAGUGG against IYD | 0.306
75 | UUAAUUCCCGUGCCCUUGG against PON2 | -3.2
76 | AUCGUCUUGACUGUGGUCC against CEACAM1 | -0.766
77 | AAUCUUGCAAGGUUACUAC against USP33 | -1.31
78 | UCUGCUGUCCUGUAAGUCG against AMACR | 0.214
79 | UAGUUGUCCUGGUCGGAGC against LY6E | -2.61
80 | UAACCGUUCCCGCAAACAC against TFAP2E | -0.2
81 | UUUUCUGCAGCUUUAAGGG against IL17C | 1.34
82 | UCGGUAGUAGUAAUCGUGC against PNPLA1 | 0.335
83 | UAUUGUGAUAUAGGCACCG against WDR26 | -1.57
84 | UAUAGUGAAGAGAUAUGCC against ADGRL2 | 0.229
85 | UACGAGUCACGGGAAAUAC against TAF5 | 0.238
86 | UAAAGGGUUGUGGGAAAUG against LRRC30 | -1.26
87 | AUACUUGCAAACAAACUCC against RREB1 | -1.3
88 | UUGAGUAUUCCGCUCGGGC against EDAR | -0.0352

Row | Sequence | seed-corrected z-score
89 | UAUAGGUCAGGCAACCUUG against ATP11AUN | -0.763
90 | UAUUUAUUGCGAGAAUCAG against CLCN4 | -3.96
91 | UCGGUGUUCACGUAGCCCU against SYNGR3 | -0.68
92 | UGCAGAUGCGGAAAGCUGC against LOC388692 | 0.336
93 | AUAUGCUUCACCUCUUUAC against SNTB2 | -2.92
94 | UAGAAGAUAGGUGAAGUGA against DNAJC22 | 0.192
95 | UAAGGUAAGAGCCUGUGCU against ZNF177 | 0.0512
96 | UUUCGUAAUAUGCGGCCUC against ASPA | -0.032
97 | UCGCUGUCGAGCAGUAAGC against INO80B | -2.1
98 | UGAAGGUUUGGAGCAAACU against RPL15P17 | 0.127
99 | UUGGUUUAAAGUUAAGUUG against C5orf63 | -2.45
100 | UGUACUUUGGAACUAGUCC against ENKUR | 0.00323
101 | AAACGAAACAUGACGACAC against RSG1 | -0.0435
102 | AAUGAUCCCACAGAUAUCA against IKZF1 | 0.796
103 | UAAUCUAAUCCUUCUAAAG against PCDHGA7 | 1.3
104 | UUCUAUGAAAUCGUAAGGC against ME2 | -0.054
105 | UUUUUCUCGAUCUGCUUCC against CCDC64 | -2.13
106 | AACGUGUCACCACAUAUGG against MAPK10 | -2.05
107 | UGAUGUCUACAAUAUCACC against RPL21 | -2.69
108 | UGUGUUUAACCAGAGAUCC against RXRG | 0.625
109 | UGUAGUAUAUGAUCGACCU against LOC728613 | -11.7
110 | UGAGGUUAGAGCACUGCAC against CCDC87 | -0.47

Row | Sequence | seed-corrected z-score
111 | AUACUGUUCACCGAGAAGG against TSPEAR | -3.82
112 | UUAGCUGCUGGGAACACUG against IL18BP | -2.28
113 | UUAAUCUUCAUCGUAAUAG against ZPLD1 | -0.649
114 | UUCCAUAAAGAGUUCUGCC against ZNF280C | 0.576
115 | UUUCGAUUUAAAAGAGCCC against RALGPS1 | 1.28
116 | UAUUCAGCAUUCUCUAUCU against DDAH2 | -0.379
117 | UCAGAGACCAGCUGUUUCU against IGSF23 | -0.0662
118 | UUUGCAGCCUCGGUUAUAG against PWWP2B | 0.352
119 | AAUGAGAUAAUGUUGGUCA against SNX29P1 | -1.77
120 | UAAAAUACCCACGUGGUUC against TMEM150A | 0.686
121 | AUCUUGGACAGUAUCAGCC against IQCF1 | -2.36
122 | UUCGUAAUAAAGGAUCCAG against NF1 | 0.124
123 | AAACUGUGCAAAAGUCUCU against APCDD1L-AS1 | -0.722
124 | AAGAGUAAUAGGCAAUUUC against SLC19A2 | -0.574
125 | UCUAGAUCACCAAACAUCA against OR1N1 | 0.571
126 | UUUCGGUAGUAGGAUUUCC against RBAK | 0.44
127 | UUGGUGGAUAUACUCAAUC against EXO5 | -2.07
128 | UUUUGAUGCUGUCUACAGG against METTL2B | -1.55
129 | AAUCAUGCCCUUUUUGUGG against FPR2 | -2
130 | UGAUGUACUGUGGAAGGUC against MAST3 | -1.59
131 | AAUCUCAUGAGUUGCAACC against MMP26 | -0.158
132 | AACUGGGACUUGUUUUACC against FAM83F | 0.219
